Where “and” joins values, the source holds several entries; their conditions need not be identical. Equal values may be shown once. Results with a measured potency or affinity are listed apart.

For orientation: Inhibition means the drop in the measured response relative to a control, in per cent.

For the assay, the system named is Candida albicans. The settings on record: 20 µM.
As to `O=C(Nc1ccc(NC(=O)c2ccncc2)cc1)c1ccncc1`, the Inhibition is 1.6%.
In the case of `COc1cc(NC(=O)CCl)ccc(=O)c1`, the Inhibition was determined as 1.92%.
For `O=[N+]([O-])c1ccc(-c2ncc(-c3ccc(Br)cc3)o2)cc1`, the Inhibition amounted to 5.85%.
As to `COc1ccc(Cc2nnc(SC)n2-c2ccc(F)cc2)cc1OC`, the Inhibition stood at 2.19%.
In the case of `O=C(Oc1ccccc1)c1cccc2cccc(C(=O)Oc3ccccc3)c12` it was 7.13%.
`N#Cc1ccc(NC2c3ccccc3CC2O)cc1` (stereo unspecified): the Inhibition was 0.94%.
For the compound `OC(COc1cccc2ccccc12)CN1CCN(c2ccc(Cl)cc2)CC1` (stereo unspecified), the Inhibition is 1.46% and -1.63%.
In the case of `COc1cc2c(c3c1c(=O)c1cccc(F)c1n3C)C=CC(C)(C)O2`, the Inhibition turned out to be 1.02%.
`CC(C)(C)C(=O)/C=C/c1ccc(Oc2ccccc2)cc1`: the Inhibition was 4.03%.
In the case of `Cc1cnc2cc(Cl)ccc2c1SCC(=O)O` it was 11.6%; in that of `O=C(Nc1ccc(F)cc1)OCCOc1ccc([N+](=O)[O-])cc1`, 4.71%.
As for `NC(=O)c1ccc(Oc2ccc(C(N)=O)cc2)cc1`, the figure is -0.45%; as for `CCSc1ncc(CO)c(N)n1`, 0.06%; as for `CCN(CC)CCN1C(=O)c2cccc3cc(N)cc(c23)C1=O`, -0.17%.
With `CC(C)(C)N1CC(OC(N)=O)C1`, the Inhibition was found to be 1.7%.
In the case of `NC(=O)/C(=C\c1ccncc1)c1cccc2ccccc12` it was -4.11%.

The values are drawn from ChEMBL document CHEMBL4296182, “CO-ADD screening of NIH NCI Diversity Set V”.
